VACV mCherry inh: qHTS for Stage-Specific Inhibitors of Vaccinia Orthopoxvirus: mCherry Reporter Primary qHTS. Potency, µM (titrated, usually from 36.5 µM), most hits filed as inhibitors. 310,000 compounds, 0.63% hits. Vaccinia virus mCherry reporter infection, fluorescence; calls by dose curve; tested in A549 cells; also: nearly all actives have a fitted effect of over 35% in size
Marburg entry inh: qHTS for inhibitors of binding or entry into cells for Marburg Virus | Marburg virus pseudotyped entry inhibition, cell reporter | AID 540276, 2011 | Potency, µM (series often up to 37.8 µM), most hits filed as inhibitors | 300,000 compounds, 1.8% hits; calls by dose curve; tested in HEK293 cells
LASV entry inh: qHTS for Inhibitors of binding or entry into cells for Lassa Virus | Potency, µM (highest dose often 37.9 µM), most hits filed as inhibitors | Lassa virus pseudotype entry inhibition, cell reporter | AID 540256, 2011 | 300,000 compounds, 1.2% hits; calls by dose curve; tested in HEK293 cells; also: nearly all actives have a fitted effect of over 50% in size
Vaccinia Venus: qHTS for Stage-Specific Inhibitors of Vaccinia Orthopoxvirus: Venus Reporter Primary qHTS. Vaccinia virus Venus reporter expression, fluorescence. Potency, µM (top dose mostly 36.5 µM), most hits filed as inhibitors. 330,000 compounds, 0.46% hits. AID 720580, 2013; calls by dose curve; tested in A549 cells; also: nearly all actives have a fitted effect of over 30% in size
Hits are given with their value; . = inactive; ? = inconclusive; / = no result given; ! = not confirmed by another sample. Shown are actives, neighbours in structure and some others; about 2.5% of the full set was active somewhere.

SMILES | VACV mCherry inh | Marburg entry inh | LASV entry inh | Vaccinia Venus
CC(C)(C)c1ccc(C(=O)NCCc2csc(-c3ccc(Cl)cc3)n2)cc1 | . | / | . | .
O=C1CCCC2=C1C(c1ccc(Cl)cc1)N=C(Nc1nc3ccccc3o1)N2 (stereo not drawn) | . | / | / | .
O=c1c(-c2ccc(O)cc2)coc2cc(O)ccc12 | ? | ? | ? | 0.631µM!
CCCc1ccc(C(=O)NNc2cccc(C)c2)cc1 | ? | 4µM | ? | .
Cc1no[n+]([O-])c1COc1ccc(/C=N/n2nnnc2N)cc1 | 14µM | . | . | ?
CC(=O)ON(C(C)=O)c1ccc(/C=C2/C=Cc3ccccc32)cc1 | . | / | / | .
COc1ccc(N2CCN(S(=O)(=O)/C=C/c3ccccc3)CC2)cc1 | . | . | . | .
CCOC(=O)c1cnc(-n2nc(C)cc2C)nc1NNc1ncc(-c2ccccc2)cn1 | ? | 11.2µM | ? | ?
O=C1NC(c2ccc(Cl)cc2)Nc2ccccc21 (stereo not drawn) | . | . | ? | .
CN(C)C(=O)c1ccc(N=Nc2c(O)c3ccccc3[nH]c2=O)cc1 | ? | ? | ? | .
O=C(O)[C@@H]1CSCN1S(=O)(=O)c1cccc2nsnc12 | / | . | / | /
NC(=O)C1(N2CCCCC2)CCN(c2nc(-c3ccccc3)cs2)CC1 | / | ? | . | ?
N#Cc1ccc(Nc2nc(-c3ccc(O)cc3O)cs2)cc1C(F)(F)F | ? | / | / | 11µM
CCC(=O)Nc1cccc(C(=O)/C=C/c2ccc(F)cc2)c1 | / | 15µM | ? | /
COc1cc(-c2nnc(NC(=O)CCS(=O)(=O)c3ccccc3)o2)cc(OC)c1OC | 3.5µM | . | . | 5.6µM
CCOC(=O)CN1C(=O)[C@]2(O[C@H](COc3ccccc3)CC3=CCCC32)c2c(Br)cccc21 (stereo partly drawn) | / | . | ? | /
CC(=O)OCc1cnc(C)c2oc(=O)c(C(=O)Nc3cccc(F)c3)cc12 | . | / | 0.79µM | .
O=C(NCC1(N2CCCCC2)CCCCC1)c1ccc(-n2cc(NC(=O)c3cccnc3)cn2)cc1 | . | / | / | .
C[C@H]1CC[C@H]2C(=O)N(Cc3ccccc3)C[C@@H](O)CN2[C@H]1c1cccc(Br)c1 | / | . | ? | /
Cc1ccc(OCC(O)Cn2c3ccccc3c3ccccc32)cc1 (stereo not drawn) | . | . | ? | ?
O=C(C(c1ccccc1)c1ccccc1)N1CCCc2ccccc21 | . | 14µM | . | .
CC/C(=N/O)C(=O)c1ccc(Br)cc1 | . | . | 8.9µM | .
COC(=O)Nc1ccc2c(c1)N(C(=O)CCN1CCN3CCCC3C1)c1ccccc1CC2 (stereo not drawn) | . | . | . | .
COc1ccc(-n2cc(CNC3CCC(O)CC3)c(-c3cccc(F)c3)n2)cc1 (stereo not drawn) | . | 18µM | . | .
CN(C)c1ccc(/C=C/c2ccnc3ccc(O)cc23)cc1 | . | / | / | .
SMILES | VACV mCherry inh | Marburg entry inh | LASV entry inh | Vaccinia Venus
COc1cc(=O)n2c(c1C(=O)NC(C)c1ccco1)CCN(Cc1ccccc1Cl)CC2 (stereo not drawn) | . | / | / | .
O=[N+]([O-])c1cc(Cl)cc(/C=N\Nc2ccccn2)c1O | 2.2µM | ? | ? | ?
Cc1ncsc1C(=O)N1N=C2/C(=C/c3ccc(N4CCOCC4)cc3)CCCC2C1c1ccc(N2CCOCC2)cc1 (stereo not drawn) | . | ? | . | .
COc1ccc(/C(C)=N/NC(=S)NCc2ccco2)cc1 | . | . | 2.1µM | .
COCCCNC(=O)C[C@H]1C[C@H](C(=O)N2CCOCC2)[C@@]2(CCC3CCCC3)c3[nH]c4cc(-c5ccco5)ccc4c3CCN2C1=O | . | / | / | ?
Nc1ccccc1C#Cc1ccc([N+](=O)[O-])cc1 | ? | ? | ? | .
Cn1cnc([N+](=O)[O-])c1Sc1nc(N)nc2c1ncn2C1CC(O)C(CO)O1 (stereo not drawn) | 6.3µM | ? | ? | ?
Cc1cc(C(=O)COC(=O)c2ccco2)c(C)n1Cc1ccco1 | / | ? | 15µM | /
COC(=O)[C@@H]1CCCN1C(=O)c1cnn(-c2ncc3c(n2)-c2ccccc2CCC3)c1C1CC1 | . | / | / | .
Cc1sc(N/N=C/C=C/c2ccccc2)nc1-c1ccccc1 | 3.5µM | . | ? | ?
Cc1cc(N2CCN(c3nc(-c4ccc([N+](=O)[O-])cc4)cs3)CC2)c2ccccc2n1 | . | 11.2µM | ? | .
CCCCNC(=O)c1cc2n(n1)[C@@H](C(F)(F)F)C[C@H](c1ccccc1)N2 | / | . | / | /
CC(C)Cn1c(=O)c(C(=O)Nc2ccccc2S(N)(=O)=O)c(O)c2ccccc21 | ? | . | . | ?
Cc1cccc(N2CCN(C(=O)CC(NC(=O)c3ccccc3Cl)c3ccccc3)CC2)c1C (stereo not drawn) | . | 12µM | ? | .
COC(=O)c1cc(OC)c(OC)cc1NCC(=O)Nc1ccc(OC)c(OC)c1 | . | ? | . | .
C=C[C@H](CC(C)C)N(Cc1ccccc1)S(=O)(=O)N(Cc1ccccc1)[C@H](C=C)CC(C)C | . | / | / | .
CCC1(C2CCN(Cc3ccccc3Cl)CC2)NC(=O)N(CC2COc3ccccc3O2)C1=O (stereo not drawn) | . | / | / | .
C=CCOC(=O)C(C(=O)CC)[C@@H](NC(=O)OC)c1ccc(F)cc1 (stereo partly drawn) | / | . | / | /
COc1ccc(C(=O)COC(=O)C(Cc2c[nH]c3ccccc23)NC(=O)c2ccc(C(C)(C)C)cc2)cc1 (stereo not drawn) | . | / | 1.3µM | .
CC1(C)CC(NC(=O)c2ccccc2C(=O)NC2CC(C)(C)NC(C)(C)C2)CC(C)(C)N1 | / | . | . | /
Cc1ccsc1C(=O)NCc1ccccc1Cl | . | . | / | .
C=CC[C@@H]1C=C(C(=O)OC)N(C(=O)C(F)(F)F)[C@@H](c2ccccc2Br)[C@@H]1C | / | . | / | /
Cc1nc2sccn2c1CN1CCOc2ccc(CN3CCN(c4ccc(F)cc4)CC3)cc2C1 | . | / | / | .
CCc1ccc(NC(=S)NC2CC3CCCC(C2)N3Cc2ccccc2)cc1 (stereo not drawn) | / | 10µM | ? | /
C[C@]12c3[nH]c4cc(-c5ccco5)ccc4c3CCN1C(=O)[C@@H](CC(=O)NCC13CC4CC(CC(C4)C1)C3)C[C@@H]2C(=O)N1CCOCC1 | ? | / | / | 10µM
SMILES | VACV mCherry inh | Marburg entry inh | LASV entry inh | Vaccinia Venus
CC(C)(C)c1ccc(CN2C3=NCCCN3c3ccccc32)cc1 | ? | 2.6µM | ? | ?
CC(C)CC(COCc1cccc(Cl)c1)N1CCN(C(=O)c2ccc(C(F)(F)F)cc2)CCC1=O (stereo not drawn) | . | ? | 10µM | .
O=C(NCC1OCCc2ccccc21)c1ccc(NC(=O)c2ccccc2Cl)cc1 (stereo not drawn) | . | 7.9µM | ? | .
O=C(CCS(=O)(=O)c1ccc(F)cc1)Nc1nnc(-c2cccs2)o1 | ? | . | . | 13µM
COc1ccc2c(c1)c(CC(=O)Nc1nnc(C3CC3)s1)c(C)n2C(=O)c1ccc(Cl)cc1 | ? | 3.16µM | ? | .
O=C(c1cc2sccc2n1Cc1ccc(F)cc1)N1CCN(c2nc3ccccc3s2)CC1 | ? | 3.5µM | . | ?
CC(C)OCCCN(Cc1ccco1)C(=O)c1cc2c(s1)-c1ccccc1OC2 | . | . | / | .

Screens: PubChem BioAssay, National Center for Advancing Translational Sciences (NCATS)
